Shown are actives, neighbours in structure and some others; about 5.1% of the full set was active somewhere.
GRIN3A LBD mod – modulators (binders) of human NR3A ligand-binding domain. NR3A LBD differential scanning fluorimetry, Tm shift; 0% = protein alone, 100% = glycine-bound protein. Tm shift relative to glycine control, % at 25 µM. hit rate 2.5% among 340,000;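 active = melting temperature shift of at least 10% of the positive control shift, at one fixed dose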
CRFBP-R2 block – blocks CRF-induced signaling of the CRF-BP/CRF-R2 complex. HEK293 CRF-R2/CRF-BP, CRF-induced calcium fluorescence. inhibition, % at 11.8 µM. hit rate 0.59% among 350,000;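 active = inhibition of the ligand-induced calcium signal above about 50% at the single tested concentration, limit read from the data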
TMEM16A act – activators or potentiators of mouse TMEM16A chloride channel. B-score at 10 µM. HEK293 TMEM16A/YFP-H148Q/I152L, iodide quench fluorescence; active compounds read low. hit rate 0.3% among 340,000;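 active = fluorescence-ratio B-score plate-corrected deviation score at least 3 library SD below zero, with starting fluorescence score within 5 deviations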;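 note: channel opened by trigger with iodide after compound preincubation; score built on the fluorescence ratio of max minus min over baseline; more negative score means more quench and so TMEM16A activation or potentiation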
Target sequence (Q8BHY3 whole entry, looked up): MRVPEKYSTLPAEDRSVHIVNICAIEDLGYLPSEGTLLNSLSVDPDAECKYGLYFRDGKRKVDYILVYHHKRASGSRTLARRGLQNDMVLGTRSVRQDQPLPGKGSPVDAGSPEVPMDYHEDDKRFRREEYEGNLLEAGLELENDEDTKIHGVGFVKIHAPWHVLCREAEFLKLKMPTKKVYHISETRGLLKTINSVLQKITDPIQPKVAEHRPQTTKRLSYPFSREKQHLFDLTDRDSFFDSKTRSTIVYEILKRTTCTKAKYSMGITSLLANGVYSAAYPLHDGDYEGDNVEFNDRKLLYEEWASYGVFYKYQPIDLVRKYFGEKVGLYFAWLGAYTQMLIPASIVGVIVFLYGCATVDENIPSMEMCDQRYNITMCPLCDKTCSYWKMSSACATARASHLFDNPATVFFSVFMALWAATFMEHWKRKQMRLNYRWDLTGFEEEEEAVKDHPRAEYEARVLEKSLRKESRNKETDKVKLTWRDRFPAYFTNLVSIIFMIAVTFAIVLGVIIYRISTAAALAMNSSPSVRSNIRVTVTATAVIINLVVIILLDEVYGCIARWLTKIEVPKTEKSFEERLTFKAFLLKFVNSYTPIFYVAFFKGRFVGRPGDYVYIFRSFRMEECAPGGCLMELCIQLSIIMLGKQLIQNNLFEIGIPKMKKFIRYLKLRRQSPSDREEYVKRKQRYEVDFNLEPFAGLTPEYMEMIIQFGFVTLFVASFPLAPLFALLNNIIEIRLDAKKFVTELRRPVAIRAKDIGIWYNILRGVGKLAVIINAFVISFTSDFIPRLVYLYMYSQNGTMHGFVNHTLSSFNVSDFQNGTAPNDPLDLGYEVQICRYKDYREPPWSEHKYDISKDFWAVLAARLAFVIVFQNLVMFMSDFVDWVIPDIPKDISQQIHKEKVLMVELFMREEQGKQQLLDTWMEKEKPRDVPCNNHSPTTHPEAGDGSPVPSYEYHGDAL
TMEM16A inh – mouse TMEM16A channel inhibition, primary screen | AID 588511 | HEK293 TMEM16A/YFP iodide influx fluorescence, ionomycin | hit rate 1.2% among 310,000 | normalized B-score (activity score, 25-100; higher = stronger inhibition) at 10 µM | Q8BHY3;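 active = ratio plate-corrected score three or more library SD toward inhibition, starting fluorescence score within five deviations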;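 note: score derived from kinetic fluorescence span divided by baseline fluorescence per well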
CRFR2-BP ag – CRF-BP/CRF-R2 complex agonism. HEK293 CRF-R2/CRF-BP, calcium dye fluorescence (FLIPR); percent of saturating CRF peptide response. activation, % at 13.2 µM. hit rate 0.46% among 350,000;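 active = activation of at least 50%, plus an integration ratio under a set limit after plate pattern correction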
MPTP inh – permeability transition pore inhibition; isolated mouse mitochondria, Ca2+ swelling absorbance, 30 min; inhibition, % at 10 µM; hit rate 1.4% among 360,000; AID 602449;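 active = inhibition of 50% or more, scaled per plate between neutral and stimulator controls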
Hits are given with their value; n = inactive; x = no result shown.

SMILES | GRIN3A LBD mod | CRFBP-R2 block | TMEM16A act | TMEM16A inh | CRFR2-BP ag | MPTP inh
COc1ccc2c(c1)/C(=C/c1cc(OC)c(OC)c(OC)c1)C(=O)N2 | n | 106 | n | x | n | n
O=C1/C(=C\c2cc(Br)cc(Br)c2O)SC(=S)N1Cc1ccccc1 | n | 63.6 | n | n | n | n
CCN(CC)c1ccc(/C=C2\SC(N)=NC2=O)cc1 | n | n | n | n | n | n
c1coc(CNC2CCCCCCC2)c1 | 10.6 | n | n | n | n | n
CN(C(=O)COC(=O)C1COc2ccccc2O1)C1(C#N)CCCCC1 (stereo not drawn) | n | n | n | x | n | n
COc1ccc(C(=O)O)cc1NC(=S)NC(=O)/C=C/c1ccc(C(C)C)cc1 | n | n | n | n | n | n
O=C(N/N=C/c1cc(Br)c(O)c(Br)c1)c1cc2c(ccc3ccccc32)o1 | n | n | n | 100 | n | n
Cc1ccc(SCCC(=O)Nc2ccccc2C(=O)NC(C)C)cc1 | 14.3 | n | n | n | n | n
O=C(NCCc1ccccc1)c1c[nH]c2ccccc2c1=O | x | n | x | x | 73 | n
CC(=O)c1cccc(NC(=O)c2ccc(NS(C)(=O)=O)cc2)c1 | n | n | n | n | n | n
O=C(O)C1C(c2ccccc2)C(C(=O)OCc2ccco2)C1c1ccccc1 (stereo not drawn) | n | n | n | n | n | n
NC(=O)c1ccccc1NC(=O)c1ccc2c(c1)OCO2 | n | n | n | n | n | n
O=C(Nc1ccc(Oc2cccc(C(F)(F)F)c2)nc1)c1ccco1 | n | n | n | n | n | n
O=C(c1cccs1)N1C[C@@H](O)[C@H](n2cc(C3CC3)nn2)C[C@@H]1c1ccc(Cl)cc1 | x | n | x | x | n | n
NC(=O)c1oc2ccccc2c1NC(=O)c1nc2ccccc2s1 | n | n | n | n | n | n
CC1(C)Cc2nc(NCCCO)c(C#N)cc2CO1 | 15.8 | n | n | n | n | n
O=C(NCCCn1ccnc1)Nc1ccc(Cl)cc1 | n | n | n | n | n | n
O=S(=O)(Nc1ccc(S(=O)(=O)N2CCOCC2)cc1)c1ccccc1 | 10.3 | n | n | n | n | n
O=C(Nc1ccccn1)c1ccc(Br)s1 | n | n | n | n | n | n
Cc1cccc(CSc2ccc3nnc(-c4cccs4)n3n2)c1 | n | 63 | n | n | n | n
C/C(=N\NC(=O)C1CC1c1ccccc1)c1ccc(C)s1 (stereo not drawn) | n | n | n | n | n | n
CC(C)(C)NC(=O)NC(=O)CN1C(=O)NC(c2ccccc2)(c2ccccc2)C1=O | n | n | n | n | n | n
COCCN1CCC(CO)C1 (stereo not drawn) | n | 62.4 | n | x | n | n
Cc1cccc(NC(=O)c2nc[nH]c2C(=O)NC[C@H](C)O)c1 | x | n | x | x | n | n
CCN(CC)c1ccc2cc(C=O)c(=O)oc2c1 | n | n | n | n | n | n
SMILES | GRIN3A LBD mod | CRFBP-R2 block | TMEM16A act | TMEM16A inh | CRFR2-BP ag | MPTP inh
O=[N+]([O-])c1ccccc1NCc1c(O)ccc2ccccc12 | 13.3 | n | n | n | n | n
CCOc1ccc(NC(=O)c2ccc(S(=O)(=O)N3CCOCC3)cc2)cc1 | n | n | n | n | n | n
CCC1C(=O)CC(c2ccc([N+](=O)[O-])cc2)NC1c1ccc([N+](=O)[O-])cc1 (stereo not drawn) | n | n | -5.53 | n | n | n
O=C(Nc1cc(S(=O)(=O)Nc2ccc(Cl)cc2)ccc1N1CCCCC1)c1ccc(F)cc1 | 25 | n | n | n | n | n
CCC(=O)Nc1nnc(SCC(=O)N2c3ccccc3CC2C)s1 (stereo not drawn) | n | n | n | n | n | n
CNC(=S)NNC(=O)c1cccc(C(F)(F)F)c1 | n | n | n | n | n | n
Cc1nc(Cl)cc(N/N=C/c2ccc(O)cc2)n1 | 25.8 | n | n | n | n | n
COc1cccc(Oc2coc3cc(OC(=O)N4CCOCC4)ccc3c2=O)c1 | 10 | n | n | n | n | n
COC(=O)c1ccc(NC(=O)COc2ccc([N+](=O)[O-])cc2)cc1 | n | n | n | n | n | n
COc1ccccc1NS(=O)(=O)c1ccc(C(=O)N2CC(C)OC(C)C2)cc1 (stereo not drawn) | n | n | n | x | n | n
COc1ccc(NC(=O)c2cc(-c3ccncc3)nc3ccc(Br)cc23)cc1OC | n | n | n | 100 | n | n
Cc1ccc(S(=O)(=O)NNC(=S)Nc2cccc(F)c2)cc1 | n | 93 | n | n | n | n
O=C(NCCc1c[nH]c2ccccc12)Nc1ccccc1 | 16 | n | n | n | n | n
CN1C[C@@H]2[C@@H]3C(=O)N(C)C(=O)[C@@H]3[C@](C)(C1=O)N2C(=O)c1ccc(Br)cc1 | n | n | n | x | n | n
O=C(Nc1ccc(Cl)c(S(=O)(=O)N2CCOCC2)c1)[C@@H]1CCCN1C(=O)c1cccs1 | n | n | n | x | n | n
C/C(N)=C(/C#N)C(=O)COC(=O)CC1CCCC1 | n | n | n | n | n | n
O=C(Nc1ccc(Cl)cc1Cl)NC1CCCC1 | n | n | n | n | n | n
COc1ccc(C2Nc3ccc4ccccc4c3-c3c2c(=O)oc2ccccc32)cc1 (stereo not drawn) | x | x | n | n | x | n
COc1ccc(NC(=O)N(C)C[C@H]2Oc3c(NS(=O)(=O)c4ccc(OC)cc4)cccc3C(=O)N([C@H](C)CO)C[C@@H]2C)cc1 | n | n | n | x | n | n
CCc1nc2c(c(=O)c3ccccc3n2C)c(=O)n1C1CCCCCC1 | n | n | n | n | 226 | n
CC(C)N1C(=S)N(Cc2ccco2)C(=O)C1CC(=O)Nc1ccccc1 (stereo not drawn) | n | n | n | n | n | n
COC(=O)c1cc(NC(=O)c2ccc(F)cc2)cc(C(=O)OC)c1 | n | n | n | n | n | n
COc1ccc2[nH]cc(CCNS(=O)(=O)c3ccc(NC(C)=O)cc3)c2c1 | n | n | n | n | n | n
COc1c(Cl)cc(C(=O)Nc2cccnc2)cc1Cl | x | n | x | x | n | n
O=C(CN1C(=O)NC2(CCCC2)C1=O)c1ccc(Cl)s1 | x | 54.2 | n | n | n | n
CC(=O)c1cccc(NC(=O)Nc2ccc3c(c2)CCC3)c1 | 22 | n | n | n | n | n
CC1CCc2nc(NC(=O)Nc3ccc4c(c3)OCO4)sc2C1 (stereo not drawn) | 31 | n | n | n | n | n
N#C/C(=C\c1ccc(N2CCOCC2)o1)C(=O)Nc1ccc(O)cc1 | n | n | n | n | 125 | n
CCOc1ccccc1N=C1SC(CC(=O)Nc2ccc(OC)cc2OC)C(=O)N1CCC1=CCCCC1 (stereo not drawn) | n | 57 | n | n | n | n
Cc1cc(NC(=O)CN2C(=O)NC(C)(c3ccc(OC(F)F)cc3)C2=O)no1 (stereo not drawn) | n | n | n | n | 78 | n
